Assay outcomes: PubChem, National Center for Advancing Translational Sciences (NCATS)
IMPase Li cell: qHTS Assay for Identifying the Cell-Membrane Permeable IMPase Inhibitors: Potentiation with Lithium. CHO-M1 cells, IP1 TR-FRET (IP-One), carbachol + lithium. Potency, µM (titrated, usually from 59.4 µM), hits mostly inhibitors. 210,000 compounds, 0.35% hits. AID 1457, 2008;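 also: IP1 builds up when IMPase is blocked and the TR-FRET signal falls; nearly all actives have a fitted effect of over 50% in size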
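Readout is a homogeneous TR-FRET IP1 immunoassay (Ex 320, Em 665 and 620), where raised cytosolic IP1 lowers signal. Cells were CHO-M1 treated 30 min at 37C with test compounds plus a little lithium; AC50 values came from Hill-equation fitting.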
ALOX12 inhib: qHTS Assay for Inhibitors of 12-hLO (12-human lipoxygenase); Polyunsaturated fatty acid lipoxygenase ALOX12 (Homo sapiens), P18054; purified 12-hLO, xylenol orange hydroperoxide absorbance; Potency, µM (doses to about 57.1 µM), hits mostly inhibitors; 150,000 compounds, 0.12% hits; also: nearly all actives have a fitted effect of over 55% in size
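Purified human 12hLO (150 nM), preincubated 15 min with compound, then 40 uM arachidonic acid for 30 min, room temperature, Hepes pH 7.0 with 0.01% Triton X-100. Hydroperoxide detected by ferrous iron/xylenol orange; 573/405 nm absorbance ratio gives reaction progress.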
ALOX15B inhib: qHTS Assay for Inhibitors of 15-hLO-2 (15-human lipoxygenase 2); Potency, µM (series often up to 57.1 µM), actives largely listed as inhibitors; purified 15hLO-2, xylenol orange hydroperoxide absorbance; 110,000 compounds, 0.56% hits; AID 881, 2007; Polyunsaturated fatty acid lipoxygenase ALOX15B (Homo sapiens), O15296; also: nearly all actives have a fitted effect of over 60% in size
Target sequence (O15296 whole entry, looked up): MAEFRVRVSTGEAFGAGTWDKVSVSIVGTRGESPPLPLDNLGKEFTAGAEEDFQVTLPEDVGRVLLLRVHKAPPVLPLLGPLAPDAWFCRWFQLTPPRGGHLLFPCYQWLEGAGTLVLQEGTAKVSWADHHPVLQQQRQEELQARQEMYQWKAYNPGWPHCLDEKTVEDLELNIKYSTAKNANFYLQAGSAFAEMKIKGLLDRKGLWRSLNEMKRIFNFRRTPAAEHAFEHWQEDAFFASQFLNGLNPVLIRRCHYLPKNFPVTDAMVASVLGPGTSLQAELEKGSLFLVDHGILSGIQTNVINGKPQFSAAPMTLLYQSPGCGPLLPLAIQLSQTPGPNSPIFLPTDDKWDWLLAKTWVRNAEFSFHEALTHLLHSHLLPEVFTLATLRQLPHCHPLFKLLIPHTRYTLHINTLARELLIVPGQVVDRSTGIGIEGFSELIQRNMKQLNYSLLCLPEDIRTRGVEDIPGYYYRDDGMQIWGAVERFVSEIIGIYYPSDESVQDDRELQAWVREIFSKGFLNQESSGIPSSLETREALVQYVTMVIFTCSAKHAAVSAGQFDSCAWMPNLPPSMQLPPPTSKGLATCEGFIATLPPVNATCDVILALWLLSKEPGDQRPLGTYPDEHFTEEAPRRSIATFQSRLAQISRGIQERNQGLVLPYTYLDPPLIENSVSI
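Enzyme 50 nM, AA 45 uM, 25 mM Hepes pH 7.5 + 0.01% Triton X-100; cpd preinc 15 min RT, rxn 90 min RT; stop/detect with 200 uM XO + 300 uM Fe(II) in 50 mM H2SO4, 30 min; A573/A405.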
IMPase inh: qHTS Assay for Identifying the Cell-Membrane Permeable IMPase Inhibitors | Inositol monophosphatase 1 (Rattus norvegicus), P97697 | CHO-M1 cells, IP1 accumulation, HTRF TR-FRET ratio | inhibition (IP1 accumulation), % at 46.1 µM | 120,000 tested, under 10 active; active = well fitted curve in the direction sought with a large enough effect in the signal ratio, not every such curve was filed as active; inconclusive = small, poorly fitted or top-dose-only effect, or a change in a side signal; inactive = no such curve, though single readings can be large or run the other way; the % refers to the signal ratio;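 also: cells stimulated with carbachol in lithium chloride buffer; higher means more IMPase inhibition seen as more IP1 and lower FRET ratio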
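CHO-M1 cells (CHO stably expressing M1 receptor), compound up to 46 uM final, stimulated with carbachol (50 uM as added) in buffer with 50mM LiCl, pH 7.4, 30 min at 37C. Cytosolic IP1 read by TR-FRET; AC50 from Hill fits.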
Of the large screens only hits and unclear results are named; the others gave an inactive call; ! = repeats disagree. An excerpt weighted towards active compounds, which were near 0.57% of everything screened. Unless noted, calls follow the shape of the dose curve; as a rule, active = well fitted curve in the direction sought with a large enough effect; inconclusive = small, poorly fitted or top-dose-only effect, or another doubt; inactive = no such curve, though single readings can be large; an effect the other way counts as inactive or inconclusive.

CCN(CC)CCCC(C)NC(=O)c1ccc(-n2c(=O)c(=O)[nH]c3ccccc32)cc1 (stereo unspecified)	none (no result: IMPase Li cell, ALOX15B inhib, IMPase inh)
Oc1cc2c(cc1O)[C@@H]1c3ccc(O)c(O)c3OC[C@]1(O)C2	none (no result: ALOX12 inhib, ALOX15B inhib, IMPase inh)
CCC(C)c1ccc(O)c(NC(=O)c2cccnc2)c1 (stereo unspecified)	IMPase Li cell 10µM
COc1ccccc1N1C(=O)CC(Nc2ccc(N3CCOCC3)cc2)C1=O (stereo unspecified)	ALOX12 inhib inconclusive
CCCCn1c(NC(=O)c2ccco2)c(S(=O)(=O)c2ccc(C)cc2)c2nc3ccccc3nc21	IMPase Li cell inconclusive (no result: ALOX15B inhib, IMPase inh)
CC1=NOC(=O)/C1=C\c1ccc(-c2ccc(Cl)cc2Cl)o1	ALOX15B inhib 7.94µM
S=C([S-])NCCNC(=S)[S-].[Zn+2]	ALOX15B inhib inconclusive (no result: IMPase inh)
O=[N+]([O-])c1ccc(CSc2ncnc3c2ncn3C2OC(CO)C(O)C2O)cc1 (stereo unspecified)	none (no result: ALOX12 inhib, ALOX15B inhib, IMPase inh)
Cc1[nH][nH]c(=O)c1C(c1ccc(-c2ccc(Cl)cc2Cl)o1)c1c(C)[nH][nH]c1=O	none
CN(C)CC(C)(C)CNC(=O)c1ccc(-n2c(=O)c(=O)[nH]c3ccccc32)cc1	none (no result: IMPase Li cell, ALOX15B inhib, IMPase inh)
O=[N+]([O-])c1ccc(Cl)c(C2Nc3cccc4cccc(c34)N2)c1	ALOX12 inhib inconclusive, ALOX15B inhib 13µM
Cc1cccc(NC(=S)/N=C(\N)Nc2nc(C)c3ccccc3n2)c1	IMPase Li cell inconclusive, ALOX12 inhib 7.9µM (no result: ALOX15B inhib, IMPase inh)
CSc1ccccc1-c1n[nH]c(=S)o1	IMPase Li cell 10µM (no result: ALOX12 inhib, ALOX15B inhib, IMPase inh)
CCOC(=O)c1cc(C(=O)OCC)c(=O)[nH]c1C	none (no result: ALOX15B inhib, IMPase inh)
Cc1ccc2oc(-c3cccc(NC(=O)Cc4cccs4)c3)nc2c1	none
O=C(CSc1ncnc2c1oc1ccccc12)Nc1ccccc1C(F)(F)F	IMPase Li cell 5.6µM, IMPase inh inconclusive (no result: ALOX15B inhib)
C[C@]12CC[C@H](O)CC1=CC[C@H]1[C@@H]2CC[C@@]2(C)C(N(CCO)CCO)CC[C@@H]12 (stereo partly specified)	none (no result: ALOX12 inhib, ALOX15B inhib, IMPase inh)
CCCCc1nc2c(c3c1C[C@H](C)OC3)CN(S(=O)(=O)CCCC)CC2	none (no result: ALOX15B inhib, IMPase inh)
CCCN(CCc1ccccc1)[C@H]1CCc2c(O)cccc2C1	none (no result: IMPase Li cell)
N#Cc1ccc(Oc2ccc(-c3cnc4ccccc4n3)cc2)cc1C#N	IMPase Li cell 2.8µM (no result: ALOX15B inhib)
CCOC(=O)c1ccc(NC(=S)NCCC2=CCCCC2)cc1	ALOX12 inhib 25µM (no result: ALOX15B inhib)
O=C(NC(=S)Nc1ccc(N2CCCCC2)c(Cl)c1)c1ccc2c(c1)OCCO2	ALOX12 inhib inconclusive, ALOX15B inhib 10µM
CCc1ccc(OCC(=O)Nc2ccc(-c3nc4ccccc4o3)c(O)c2)cc1	IMPase Li cell 5.6µM
Cc1cc(C)cc(C(=O)NC(=S)Nc2ccc3c(c2)OCCO3)c1	none (no result: IMPase Li cell, ALOX15B inhib)
N#CCCSc1ncnc2c1oc1ccccc12	IMPase Li cell 11µM, IMPase inh inconclusive
N[C@H](CCCC(=O)O)C(=O)O	none (no result: IMPase Li cell)
Cc1ccc(S(=O)(=O)Nc2ccc(O)c(C(=O)O)c2)c(C)c1	none (no result: IMPase Li cell, ALOX15B inhib, IMPase inh)
CC/C=C\C/C=C\C/C=C\CCCCCCCC(=O)O	ALOX15B inhib 14.1µM!
C/C(=N\NC(=S)NCCc1ccccc1)c1cccs1	ALOX12 inhib 3.98µM (no result: ALOX15B inhib, IMPase inh)
Cc1ccc(-c2cc(-c3n[nH]c(=S)o3)c3ccccc3n2)cc1	ALOX12 inhib inconclusive (no result: ALOX15B inhib, IMPase inh)
COc1ccccc1-c1n[nH]c(=S)n1-c1ccccc1	IMPase Li cell 2µM, IMPase inh inconclusive
CC(C)(C)N1C(=O)Cc2c1nc(N)c1c(N)nc(N3CCCCC3CO)c(C#N)c21 (stereo unspecified)	ALOX12 inhib inconclusive, ALOX15B inhib 25µM
COc1cc(C)ccc1OCCOc1cc(C)ccc1Cl	ALOX12 inhib inconclusive, ALOX15B inhib 15.8µM
CC(OC(=O)c1cc2sccc2n1C)C(=O)NCc1cccs1 (stereo unspecified)	none
COc1ccc2nc3c(nc2c1)C(=O)c1ccccc1-3	none (no result: IMPase Li cell, ALOX15B inhib, IMPase inh)
COc1ccc(-c2cc(-c3ccc(OC)cc3)c(C#N)c(SC)n2)cc1	IMPase Li cell 11.2µM (no result: ALOX15B inhib)
Cc1ccccc1-c1n[nH]c(=S)o1	IMPase Li cell 10µM, IMPase inh inconclusive
C=CC(C1=CC(=O)C(OC)=CC1=O)c1ccc(OC)cc1 (stereo unspecified)	ALOX12 inhib inconclusive, ALOX15B inhib inconclusive (no result: IMPase inh)
CCCCc1nc2sc3c(SCC(=O)NCc4ccco4)ncnc3c2c2c1CCC2	IMPase Li cell 5µM, IMPase inh inconclusive
C=Cc1c(C)/c2[n-]/c1=C\c1[n-]c(c(CC)c1C)/C=c1\[n-]c3c(c1C)C(=O)C(C(=O)[O-])C=3c1[n-]c(c(C)c1CCC(=O)[O-])\C=2.[Cu].[Na+].[Na+] (stereo unspecified)	ALOX12 inhib inconclusive, ALOX15B inhib 7.9µM (no result: IMPase inh)
